Sampled rows, rich in hits. Any-hit rate of the full collection: about 4.3%.
HSF1 inh: HSF1 inhibitors in luciferase reporter cells, primary screen, cell-based, NIH3T3, luminescence; NIH3T3-HGL HSE-luciferase, MG132-induced, luminescence 8 h; hits give low values; 300,000 tested, 0.77% active; activity change, negative = inhibition, % at 7.5 µM (by protocol); AID 2098, 2009;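 active = more than half of replicate wells show activity change below -50%, luminescence cut by over half; inconclusive = some wells, but at most half, below -50%; inactive = no replicate well below -50%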;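 note: luciferase reports HSF-1 transcriptional activity via heat shock element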
HSF-1 act: HSF-1 activators, primary screen, NIH3T3-HGL cells, MG132 stress, luminescence, single point; NIH3T3-HGL HSF-1 luciferase reporter, 8 h; 100% = twice DMSO control signal; activation, % at 9 µM; 300,000 tested, 1.7% active;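 active = mean replicate activation of at least 50% with a set share of replicates each reaching 50%; inconclusive = only one of those two conditions met; inactive = mean below 50% and too few replicates reaching it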
SMARCA2 act: SMARCA2 (BRM) function activators, primary screen, cell-based, luminescence, high throughput; MG213 cells, MMTV-luciferase reporter, dexamethasone, overnight; activation, % at 9.1 µM; 370,000 tested, 1% active; in the data active = activation above about 7.8%
Wnt act: Wnt/beta-catenin pathway activators, primary screen, cell-based, plate reader, single point. Wnt/beta-catenin reporter cell assay, activator. activation, % at 9.35 µM. 300,000 tested, 1.2% active. AID 743398, 2014; in the data active = activation above about 30%, passing the limit was not always enough; inconclusive = no clear call, values can overlap the other calls
esBAF inh: Bmi1 luciferase reporter increase in mESCs, primary screen, esBAF inhibitor project, mouse ES cells, Bmi1 luciferase knock-in, single point; 350,000 tested, 2% active; AID 602393, 2012; reporter increase, % at 12.5 µM; 24 h; 100% = twice the neutral-well signal; in the data active = activation above about 40%; inconclusive = no clear call, values can overlap the other calls;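 note: a rise in the Bmi1 reporter signal indicates esBAF inhibition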
MITF TRPM1 HTS: activators of MITF-driven TRPM1 promoter reporter, primary screen, cell-based, SK-MEL-5, luciferase, single point; SK-MEL-5 TRPM1-promoter luciferase, 24 h; % of positive control, neutral wells = 0; activation, % at 12.5 µM; 300,000 tested, 0.75% active; AID 588334, 2011;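 active = mean activation of at least 80% with every replicate also reaching 80%; inconclusive = mean reaches 80% but some replicate falls short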
Each line names hits and unclear results; the compound was inactive in the other large screens.

COc1cc(OC)cc(-c2nnc(SCC(=O)N(C(C)C)C(C)C)o2)c1	none (no result: Wnt act)
CN1C(=O)c2cc(NC(=O)c3ccc(F)cc3)ccc2OC[C@@H]2O[C@@H](CC(=O)NC3CCC3)CC[C@H]21	none (no result: HSF1 inh, HSF-1 act, SMARCA2 act, Wnt act, MITF TRPM1 HTS)
CCOc1ccc(-c2nnc(-c3cccs3)o2)cc1	Wnt act 31
CC(=O)OCC(=O)N1N=C(c2ccc3ccccc3c2)CC1c1ccccc1 (stereo not given)	HSF-1 act 52.8 (no result: Wnt act, esBAF inh)
Clc1nc(-c2cccnc2)nc2scc(-c3ccccc3)c12	HSF-1 act 72 (no result: esBAF inh)
C=CCOc1cccc(/C=C/c2nc3ccccc3c(=O)[nH]2)c1	MITF TRPM1 HTS 82
O=c1[nH]c(SCc2ccc(Cl)cc2)nc2ccccc12	HSF-1 act 65.9 (no result: esBAF inh)
CSCc1ccc(C(=O)NCCSc2ccc(Br)cc2)cc1	Wnt act inconclusive, esBAF inh 47.8, MITF TRPM1 HTS 108.0
CCNC(=O)C[C@@H]1C=C[C@H](NS(=O)(=O)c2ccc(C)cc2)[C@@H](CO)O1	none (no result: HSF1 inh, HSF-1 act, SMARCA2 act, Wnt act, MITF TRPM1 HTS)
Cc1[nH]c2ccccc2c1C(C[N+](=O)[O-])c1ccco1 (stereo not given)	none (no result: esBAF inh)
O=C(Nc1ccon1)c1ccc(OC2CCCC2)cc1	Wnt act 46.2, MITF TRPM1 HTS inconclusive (no result: esBAF inh)
O=c1sc(Nc2ccccc2)nc2ccsc12	esBAF inh 82 (no result: Wnt act)
COCC(=O)Nc1nc2ccc(C)cc2s1	Wnt act 39.7 (no result: esBAF inh)
Cc1sc2nc(C)n(/N=C/c3ccc(O)cc3O)c(=O)c2c1C	HSF-1 act 63 (no result: esBAF inh)
O=C(CC(Nc1ccc(Cl)cc1Cl)C(=O)O)c1ccccc1 (stereo not given)	HSF1 inh -89 (no result: esBAF inh)
O=C(CCC(=O)OCC(=O)c1ccc(C(F)(F)F)cc1)OCC(=O)c1ccc(C(F)(F)F)cc1	none (no result: esBAF inh, MITF TRPM1 HTS)
O=c1c2c(nc3cc(-c4ccc(Br)cc4)[nH]n13)CCCC2	MITF TRPM1 HTS 109.4
Cc1ccc(CSc2nc3ccncc3[nH]2)cc1	none
CN1CCN(C(=O)c2ccccc2NC(=O)c2sc3ccccc3c2Cl)CC1	none (no result: MITF TRPM1 HTS)
Cc1noc(C)c1S(=O)(=O)Nc1ccc2c(c1)C(=O)N([C@@H](C)CO)C[C@H](C)[C@H](CN(C)C(=O)CCC(F)(F)F)OCCCC[C@@H](C)O2	none (no result: HSF1 inh, HSF-1 act, SMARCA2 act, Wnt act, MITF TRPM1 HTS)
COCCCN1CN(S(=O)(=O)c2ccc(Cl)cc2)c2nc3ccccc3nc21	none (no result: Wnt act)
CN(C)CC#Cc1ccc([C@@H]2[C@@H](CO)N3CCCCN(C(=O)Nc4ccc(F)cc4)C[C@H]23)cc1	none (no result: HSF1 inh, HSF-1 act, SMARCA2 act, Wnt act, MITF TRPM1 HTS)
O=C(c1ccc2ccccc2c1)N1CCN(Cc2ccccc2)CC1	esBAF inh 69
CO[C@@H]1CN(C)C(=O)c2ccc(NC(=O)Cc3ccccc3)cc2OC[C@@H](C)N(C(C)=O)C[C@H]1C	none (no result: HSF1 inh, HSF-1 act, SMARCA2 act, Wnt act, MITF TRPM1 HTS)
COc1ccc(C2CC(c3ccc4ccccc4c3)=NN2C(=O)CN2CCC(C(N)=O)CC2)cc1 (stereo not given)	esBAF inh 48.5
C[C@H]1CN([C@@H](C)CO)C(=O)c2cccc(NC(=O)Nc3ccccc3)c2O[C@H]1CN(C)Cc1ccc(-c2ccccc2)cc1	none (no result: HSF1 inh, HSF-1 act, SMARCA2 act, Wnt act, MITF TRPM1 HTS)
O=C(Cn1nnc2ccccc21)c1ccc(Br)cc1	none
CCOC(=O)c1cnc(SCCc2ccccc2)nc1N	HSF-1 act 88, Wnt act 37, esBAF inh 42, MITF TRPM1 HTS 95
O=c1c2c(nc3cc(-c4ccccc4)[nH]n13)CCC2	none (no result: Wnt act)
Cn1cccc1C(=O)OCC(=O)N1CCc2ccccc2C1	none (no result: HSF1 inh, HSF-1 act, MITF TRPM1 HTS)
Cc1ncc([N+](=O)[O-])n1CC(=O)Nc1ccc(F)cc1	HSF1 inh -73.9
Cc1noc(C)c1NC(=O)Nc1ccc2c(c1)C(=O)N([C@H](C)CO)C[C@H](C)[C@H](CN(C)S(=O)(=O)c1cn(C)cn1)OCCCC[C@H](C)O2	none (no result: HSF1 inh, HSF-1 act, SMARCA2 act, Wnt act, MITF TRPM1 HTS)
CNC[C@@H]1OCCCC[C@@H](C)Oc2ccc(NS(=O)(=O)c3ccc(C)cc3)cc2C(=O)N([C@@H](C)CO)C[C@@H]1C	none (no result: HSF1 inh, HSF-1 act, SMARCA2 act, Wnt act, MITF TRPM1 HTS)
CC(=O)c1sc(N/N=C\c2cccc(Br)c2)nc1C	esBAF inh inconclusive
C[C@H]1CN([C@@H](C)CO)C(=O)c2cc(NC(=O)C3CCCCC3)ccc2O[C@@H]1CN(C)S(=O)(=O)c1ccc(F)cc1	none (no result: HSF1 inh, HSF-1 act, SMARCA2 act, Wnt act, MITF TRPM1 HTS)
COc1cccc(-c2cc(C(=O)N3C(C)CCCC3C)no2)c1 (stereo not given)	esBAF inh 49.1, MITF TRPM1 HTS inconclusive (no result: Wnt act)

Screening results (PubChem)
